Results: PubChem BioAssay AID624116 (National Center for Advancing Translational Sciences (NCATS), 2012)
Inconclusive results are not listed. Active and inactive are the calls of the source. The call rests on the fitted dose curve; in most records, active means well fitted activation curve with a large enough effect; inconclusive means small, poorly fitted or top-dose-only effect; inactive means no such curve, though single readings can be large or run the other way.

Experiment: qHTS Assay for Rab9 Promoter Activators: Hit Validation Using Renilla Luciferase Read-Out for Rab9; on activation, negative = inhibition: % of control where 0% means no effect
Conditions: Huh7 Rab9 promoter Renilla luciferase reporter, 24 h; series mostly up to 76.9 µM; activation, negative = inhibition: at the top concentration
In short: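 Huh7 cells stably carrying promoter-luciferase reporter, exposed to compound for 24 h at 37 deg C. Luminescence read 10 min after adding luciferase detection reagent at room temperature.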
Potency means the concentration at half of the fitted maximal effect.

Compound | activation, negative = inhibition | Potency
Cc1cccc(C)c1NC(=O)Nc1cccs1 | 2.79% (inactive) | –
CC(=O)Nc1nnc(SCC(=O)NCCOc2ccccc2)s1 | -5.36% (inactive) | –
O=C(NC(=S)Nc1ccc(CN2CCCCC2)cc1)c1cc2ccccc2o1 | -6.19% (inactive) | –
Cc1nn(CCCC(=O)NCc2ccc(F)cc2)c(C)c1[N+](=O)[O-] | -6.9% (inactive) | –
CCN(CC(=O)N(CC(C)C)c1c(N)n(CC(C)C)c(=O)[nH]c1=O)Cc1nc2ccccc2c(=O)[nH]1 | -1.5% (inactive) | –
NC(=O)COC(=O)c1ccc2noc(-c3ccccc3)c2c1 | -0.713% (inactive) | –
Nc1c(N(CCO)C(=O)/C=C/c2ccco2)c(=O)[nH]c(=O)n1Cc1ccccc1 | 5.1% (inactive) | –
O=C(CSc1nnc(-c2ccccn2)o1)Nc1ccccc1F | -6.23% (inactive) | –
COc1ccccc1N(C(=O)c1snc(C(N)=O)c1N)C(C(=O)NC1CCCCC1)c1cccc(OC)c1OC (stereo not drawn) | – | 26 µM (active)
Cc1nc2sc(C(=O)OC(C)C)c(N)c2c(C)c1C | 4.33% (inactive) | –
CC(=O)NC(CCCN1C(=O)c2ccccc2C1=O)c1nnn(C)n1 (stereo not drawn) | -10.2% (inactive) | –
Cc1ccc(S(=O)(=O)/N=C2\C=C(Nc3cccc(C(=O)O)c3)C(=O)c3ccccc32)cc1 | -96.1% (inactive) | –
Cc1cc(C)c2c(N)c(C(=O)Nc3ccc([N+](=O)[O-])cc3)sc2n1 | -4.2% (inactive) | –
CCCCCCC(=O)Nc1ccc(C(=O)N/N=C/c2cccnc2)cc1 | 4.77% (inactive) | –
CC(C)C(NC(=O)c1ccc([N+](=O)[O-])cc1Cl)C(=O)N1CCCC1 (stereo not drawn) | 6.26% (inactive) | –
O=C(CCc1cccc(Cl)c1)NC1CCCN(Cc2ccccc2F)C1 (stereo not drawn) | 7.82% (inactive) | –
O=C(CCCN1C(=O)C(c2ccccc2)Oc2cccnc21)Nc1ccccc1Cl (stereo not drawn) | 4.77% (inactive) | –
O=C(CSc1nnc(Cc2cc(=O)[nH]c(=O)[nH]2)n1-c1ccc(Cl)cc1)NC1CCCC1 | -2.18% (inactive) | –
O=C(CSc1nnc(-c2csc3c2CCCC3)o1)Nc1ccccc1 | -63.3% (inactive) | –

Compound | activation, negative = inhibition | Potency
Nc1nc(SCCO)[nH]c(=O)c1NC(=O)c1ccco1 | 5.9% (inactive) | –
COc1cccc(C2Nc3ccccc3NC3=C2C(=O)CC(C)(C)C3)c1 (stereo not drawn) | -7.96% (inactive) | –
CN(C)C(=O)[C@H]1C[C@H]1[C@@H](O)[C@H](CO)NC(=O)[C@H](COCc1ccccc1)NC(=O)OC(C)(C)C | -3.65% (inactive) | –
CCCc1cc(C(=O)Nc2ccccc2SC)no1 | -2.35% (inactive) | –
CCOC(=O)c1csc(COc2ccc(OC)cc2)n1 | -3.06% (inactive) | –
O=C(CCCn1c(=O)oc2ccccc21)N1CCN(c2ccccn2)CC1 | -4.46% (inactive) | –
CCOC(=O)CSc1nc2cc3c(cc2cc1C#N)OCO3 | 6.17% (inactive) | –
COc1ccccc1NC(=S)NCc1ccc(Cl)cc1 | -3.88% (inactive) | –
CCOC(=O)CSc1nc2cc(C)ccc2cc1C#N | -0.328% (inactive) | –
COC(=O)c1ccccc1S(=O)(=O)NNC(=O)Nc1ccccc1 | 0.761% (inactive) | –
COc1ccc(C(=O)OCC(=O)N2CCCC2=O)c(OC)c1 | 0.637% (inactive) | –
Cc1ccc(NC(=O)c2c(O)c3ccccc3n(C)c2=O)nc1 | 9% (inactive) | –
O=C(C1COc2ccccc2O1)N1CCN(S(=O)(=O)c2ccccc2)CC1 (stereo not drawn) | -3.31% (inactive) | –
Cc1ccc(C(=O)Nc2nnc(S(=O)(=O)N3CCOCC3)s2)cc1 | 3.62% (inactive) | –
Cc1cccc(NC(=O)CSc2nc3ccccc3o2)c1 | -14.8% (inactive) | –
CC(Sc1ncnc2c1cnn2-c1ccccc1)C(=O)Nc1ccc(N2CCOCC2)cc1 (stereo not drawn) | -13.2% (inactive) | –
O=CN1CCN(C(=O)c2ccccc2Cl)CC1 | -5.76% (inactive) | –
N#CC/C(N)=N/NC(=O)CCCNc1ncc(C(F)(F)F)cc1Cl | -11.4% (inactive) | –
CCOC(=O)c1ccccc1NC(=O)CSc1nnc(Cc2cccn2C)n1-c1ccc(F)cc1 | – | 36.8 µM (active)
